Source: PubChem (several laboratories)
PfGluPho inh – PfG6PD (Plasmodium falciparum) enzyme inhibition; PfGluPho enzyme, NADPH resazurin-diaphorase fluorescence; inhibition, % at 20 µM; actives 0.78% (n = 350,000);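 active means inhibition reaching at least a set limit at 20 µM in the primary screen, cut at about 59% in these data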
APOBEC3A inh – human APOBEC3A DNA deaminase inhibition. P31941. recombinant A3A, FAM/TAMRA ssDNA deamination fluorescence. inhibition, % at 20 µM. actives 0.41% (n = 330,000);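 active means at least 40% inhibition at 20 µM here, with at most 30% in a related deaminase screen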
Target sequence (P31941 whole entry, looked up): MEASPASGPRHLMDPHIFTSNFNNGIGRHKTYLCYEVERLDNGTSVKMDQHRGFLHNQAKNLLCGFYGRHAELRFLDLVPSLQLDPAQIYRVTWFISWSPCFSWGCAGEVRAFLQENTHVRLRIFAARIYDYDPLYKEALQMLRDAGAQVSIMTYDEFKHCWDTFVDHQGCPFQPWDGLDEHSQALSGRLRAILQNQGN
PfM18AAP inh-1 – PfM18AAP enzyme inhibition; recombinant PfM18AAP, H-Glu-NHMec fluorogenic cleavage; inhibition, % at 7.35 µM; actives 1.2% (n = 290,000); AID 1822;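 active means inhibition above the campaign mean inhibition over all tested compounds plus 3 SD, cut at about 28% in these data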
CR mimetic SO – yeast age-related superoxide inhibition as caloric restriction mimetic | S. cerevisiae aged cells, superoxide DHE fluorescence; active compounds read low | superoxide response (% of plate mean), % at 10 µM | actives 0.18% (n = 330,000);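 active means superoxide response under a set limit, about three screen SD below normal, cut at about 65% in these data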;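 further: yeast aged for seven days with compound at 30 °C before DHE staining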
A3G deaminase – blocks human APOBEC3G single-stranded DNA deamination; actives 0.28% (n = 330,000); Q9HC16; inhibition, % at 20 µM; recombinant A3G, ssDNA deamination FAM/TAMRA fluorescence;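 active means inhibition of at least 40% at 20 µM, with no more than 30% in the related APOBEC3A deaminase screen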
Target sequence (Q9HC16 whole entry, looked up): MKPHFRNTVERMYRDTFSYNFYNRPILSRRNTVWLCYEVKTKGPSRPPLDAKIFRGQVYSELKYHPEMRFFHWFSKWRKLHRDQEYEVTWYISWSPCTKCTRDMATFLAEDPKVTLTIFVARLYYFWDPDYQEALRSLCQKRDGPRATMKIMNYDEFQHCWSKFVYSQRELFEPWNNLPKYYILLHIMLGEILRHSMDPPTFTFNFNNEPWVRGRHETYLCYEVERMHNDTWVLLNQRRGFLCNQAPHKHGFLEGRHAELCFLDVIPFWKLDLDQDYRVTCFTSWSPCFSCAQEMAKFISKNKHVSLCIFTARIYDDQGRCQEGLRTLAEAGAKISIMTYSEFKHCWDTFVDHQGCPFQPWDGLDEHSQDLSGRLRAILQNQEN
PfM18AAP inh-2 – PfM18AAP inhibition, confirmation; recombinant PfM18AAP, H-Glu-NHMec fluorogenic cleavage; inhibition, % at 7.35 µM; shares compounds with PfM18AAP inh-1; actives 28% (n = 2,400);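 active means mean inhibition over replicate wells above the hit cutoff set for the earlier primary screen, cut at about 29% in these data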
CTSL1 confirm – counter-screen for PFM18AAP inhibitors: confirmation of human cathepsin L inhibitors; shares compounds with PfM18AAP inh-1; purified cathepsin L1, Z-Leu-Arg-MCA fluorescence; inhibition, % at 5.96 µM; 2,400 tested, under 10 active;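 active means average inhibition across replicates above the hit cutoff set in the earlier primary screen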
Hits are given with their value; 0 = inactive; - = not tested or not shown. Rows were chosen to be rich in hits. Some 2.4% of all compounds tested hit in one or more screens of this group.

SMILES	PfGluPho inh	APOBEC3A inh	PfM18AAP inh-1	CR mimetic SO	A3G deaminase	PfM18AAP inh-2	CTSL1 confirm
COc1cc(/C=N/Nc2nn3cnnc3c3ccccc23)ccc1O	0	0	0	0	0	-	-
O=c1c2cn[nH]c2[nH]c(=S)n1-c1cccc2ccccc12	0	0	51	0	0	0	0
COc1ccc(C(=O)/C=C/c2ccsc2)cc1CSCC(=O)O	0	0	0	0	0	-	-
Cc1ccc(S(=O)(=O)N2CC=C(c3ccc(F)cc3)CC2)cc1	0	0	75.8	0	0	0	0
CCOc1ccc(CNS(=O)(=O)c2cc(-c3cc(C)no3)ccc2OC)cc1OC	0	0	0	0	0	-	-
Cc1cc(C)c(-n2c(SCCS(=O)(=O)c3ccc(F)cc3)n[nH]c2=O)c(C)c1	0	0	41	0	0	0	0
COc1ccc(C2C(C(C)=O)=C(C)N=c3s/c(=C\c4ccco4)c(=O)n32)c(OC)c1 (stereo unspecified)	0	0	37	0	0	0	0
NC(=S)NNC(=O)COc1ccccc1O	0	0	37	0	0	39	0
O=C(Nc1ccccc1C(=O)O)c1ncn[nH]1	0	-	77	-	-	58	0
COc1ccc(OC)c(/C=C/C(=O)OCC(=O)NCc2cccs2)c1	0	0	-	0	0	-	-
CCOc1cc(N2CCOCC2)c(OCC)cc1NC(=O)c1cnccn1	0	0	-	0	0	-	-
CC(C)(C)C(=O)C(Oc1cccc2nonc12)n1cncn1 (stereo unspecified)	0	0	49.6	0	0	0	0
O=C(OCC1CCCN2CCCCC12)c1ccc2c(c1)OCO2 (stereo unspecified)	0	0	35.3	0	0	0	0
CC(=O)NCc1ccc(-c2csc(N)n2)s1	0	0	36.8	0	0	0	0
O=C(COC(=O)c1ccc(S(=O)(=O)N2CCCCC2)cc1)Nc1ccccc1Cl	0	0	-	-	0	-	-
CN(C)CCN=Cc1c(O)n(-c2ccc(S(=O)(=O)N3CCOCC3)cc2)c(=O)c2ccccc12	0	0	-	-	0	-	-
CCOc1ccc2c(c1)-c1c(ssc1=S)C(C)(C)N2C	0	0	33	0	0	0	0
CN1C(=O)N(c2cccc3ccccc23)C(n2cncn2)C1(C)C (stereo unspecified)	0	0	81	0	0	77	0
Cc1[nH]n(-c2cccc3ccccc23)c(=O)c1/C=N/c1sc2c(c1C#N)CCC2	0	0	0	0	0	-	-
O=C(O)C1CCN(S(=O)(=O)Cc2ccccc2)CC1	0	0	0	0	0	-	-
COc1cccc(C(=O)NNC(=O)Cc2csc(N)n2)c1	0	0	36	0	0	0	0
N#Cc1cc2c([nH]c1=O)CCCC2	0	0	0	0	0	-	-
Cc1ccc(NC(=O)c2cc(S(=O)(=O)N(C)C)ccc2N2CCCC2)cc1F	0	0	0	0	0	-	-
Cc1cccc(-n2c(=O)c3ccccc3n3c(=S)[nH]nc23)c1C	0	0	40.2	0	0	0	0
FC(F)Oc1ccc(NC(=S)NCc2ccccc2)cc1	0	0	0	0	0	-	-
SMILES	PfGluPho inh	APOBEC3A inh	PfM18AAP inh-1	CR mimetic SO	A3G deaminase	PfM18AAP inh-2	CTSL1 confirm
FC(F)Oc1ccc(NC(=S)Nn2cnnc2)cc1	0	0	80.3	0	0	65.6	0
O=C(C(Cl)c1ccccc1)N1CCOCC1 (stereo unspecified)	0	0	0	0	0	-	-
N#CC[C@H](Cc1ccccc1)N1CCN(CCc2ccccc2)CCC1=O	0	0	33	0	0	0	0
CC(C)CSc1nnc2c(n1)[nH]c1ccccc12	0	0	0	0	0	-	-
CCc1ccc(OCC(=O)NNCC(=O)Nc2ccc(OC)cc2)cc1	0	0	-	-	0	-	-
CCCCN(C(=O)c1cc(-c2ccco2)nc2ccccc12)c1c(N)n(CCCC)c(=O)[nH]c1=O	-	0	-	0	0	-	-
CCc1nnc(NC(=O)CSc2nnc(CNC(=O)c3ccc(OC)c(OC)c3)o2)s1	0	0	42	0	0	0	0
S=c1[nH]nc(Cn2cnc3ccccc32)n1-c1ccccc1	0	0	42	0	0	0	0
CN1C(=O)c2c(sc3c2CCCC3)NC1c1ccccc1O (stereo unspecified)	-	0	34	0	0	0	0
CC1(C)CC2(C)CC(=O)C1C(C(=O)O)C2C(=O)O (stereo unspecified)	0	-	-	-	-	-	-
CCOC(=O)CSc1nc2c(sc(=S)n2-c2ccc(CC)cc2)c(=O)[nH]1	0	0	0	0	0	-	-
Cc1ccc(C2CC2c2n[nH]c(=S)n2-c2cccc(Cl)c2)cc1 (stereo unspecified)	0	0	0	0	0	-	-
O=C(C(=O)N1CCN(c2ccc(F)cc2)CC1)c1cn(CC(=O)N2CCOCC2)c2ccccc12	0	0	0	0	0	-	-
CN(C)c1ccc(N2C(=O)CSC2=S)cc1	0	0	0	0	0	-	-
Nn1cnnc1N/N=C/c1ccccc1C(F)(F)F	0	0	48.4	0	0	0	0
O=C1OC(/C(=C\Nc2ccccc2)[N+](=O)[O-])c2ccccc21 (stereo unspecified)	0	0	47	0	0	0	0
S=c1nc(-c2cc(Cl)cc(Cl)c2)[nH][nH]1	0	0	0	0	0	-	-
Cc1cc(NC(=O)Nc2ccc(Cl)cc2)n(C)n1	0	0	0	0	0	-	-
COc1ccc(OC)c(-n2c(-c3cc(-c4ccc(F)cc4)n[nH]3)n[nH]c2=S)c1	0	0	0	0	0	-	-
O=c1cc(-c2ccccc2)oc2ccc(Cl)cc12	0	-	-	-	-	-	-
COc1ccc(CNC(=O)COC(=O)c2cc(-c3ccco3)nc3ccccc23)cc1	-	-	0	-	-	-	-
COc1ccc([N+](=O)[O-])cc1NS(=O)(=O)c1ccc(C)cc1	0	0	0	0	0	-	-
Cc1nn2c(=S)[nH]nc2[nH]c1=O	0	0	0	0	0	-	-
COc1cccc(C(=O)NCCS(=O)(=O)N2CCN(c3ccccc3)CC2)c1OC	0	-	-	-	-	-	-
Cc1cccc(OCCC(=O)Nc2ccc(Cl)cc2F)c1	0	0	0	0	0	-	-
SMILES	PfGluPho inh	APOBEC3A inh	PfM18AAP inh-1	CR mimetic SO	A3G deaminase	PfM18AAP inh-2	CTSL1 confirm
O=C(CSc1ncn[nH]1)Nc1ccccc1C(=O)O	0	0	44	0	0	0	0
CC(C)(C)c1ccc(O)c(N)c1	-	0	46	0	0	76	0
O=C1c2ccccc2C(=O)N1c1ncn[nH]1	0	0	44.2	0	0	0	0
COCCCN1C(=O)/C(=C\c2ccc3c(c2)OCO3)C(C(=O)OC)=C1C	0	0	52	0	0	0	0
CN(C)c1ccc(N=Cc2cccn2C)cc1	77.4	0	57.6	0	0	0	0
CC(=O)Oc1cc(C(=O)OCC(=O)NC23CC4CC(CC(C4)C2)C3)cc(OC(C)=O)c1OC(C)=O	0	-	-	-	-	-	-
O=C1C=C(c2ccc3[nH]ccc3c2)C[C@@H](c2ccc(Cl)cc2)C1	0	0	-	0	0	-	-
